Laboratory results: ChEMBL document CHEMBL1157539, “Thousands of chemical starting points for antimalarial lead identification” (Nature, 2010)

test system: Plasmodium falciparum; test: GSK_TCMDC: Inhibition of Plasmodium falciparum 3D7 in whole red blood cells, using parasite LDH activity as an index of growth. Test compounds present at 2uM; format: functional

Row | SMILES | Inhibition
1 | Cc1cc(NC(=O)Nc2ccc3nc(C)oc3c2)c2cc(Cl)ccc2n1 | 100%
2 | COc1cc2c(Nc3ccc(NC(=O)c4ccccc4)cc3)ncnc2cc1OCCCN1CCOCC1 | 99%
3 | O=C(NCCCCCN1CCC(c2c[nH]c3ccccc23)CC1)Nc1cccc(C(F)(F)F)c1 | 97%
4 | CCOc1ccc(NC(=O)c2cn3nc(-c4ccc(OCC)cc4)cc3nc2C2CCNCC2)cc1.Cl | 100%
5 | CC(=O)N(C)C1CCN(Cc2cccc(-c3ccc(-c4nc5cc(C(F)(F)F)ccc5[nH]4)cc3)c2)C1.O=C(O)C(F)(F)F (stereo not drawn) | 100%
6 | CN1CCC(N(Cc2ccc(-c3ccc(Cl)cc3)cc2)C(=O)Cn2c(CCc3cccc(F)c3F)cc(=O)c3ccccc32)CC1.O=C(O)C(O)C(O)C(=O)O | 97%
7 | O=C(Cc1c[nH]cn1)Nc1ccc(-c2cccc(-c3nc4cc(C(F)(F)F)ccc4[nH]3)c2)cc1 | 100%
8 | Cl.Oc1cccc(Nc2nc(NCC3CCCO3)c3ccccc3n2)c1 (stereo not drawn) | 100%
9 | CN1CCc2ccc(NC(=O)Nc3ccc(Cl)c(Cl)c3)cc2C1 | 80%
10 | CN1CCN(c2ccc(Nc3ncc(C#N)c(Nc4ccccc4C(N)=O)n3)cc2)CC1.Cl | 92%
11 | O=C(Nc1ccc(Cl)cc1)N[C@H]1CCN(Cc2ccc(OCCCN3CCCCC3)cc2)C1 | 100%
12 | O=C(Nc1ccc2c(c1)CCN2C1CCN(Cc2cccc(C(F)(F)F)c2)C1)c1ccco1 (stereo not drawn) | 95%
13 | O=C(O)C(F)(F)F.Oc1ccc(CCNc2nc(NCc3ccccc3-c3ccc(C(F)(F)F)cc3)nc(N3CCCNCC3)n2)cc1 | 95%
14 | COc1cc2nc(NCc3nc4ccccc4[nH]3)nc(N)c2cc1OC.Cl | 97%
15 | O=[N+]([O-])c1cccc(C(Nc2ccccn2)c2ccc3cccnc3c2O)c1 (stereo not drawn) | 86%
16 | Cc1nc2ccc([N+](=O)[O-])cc2c(=O)n1OCc1ccccc1 | 98%
17 | CCOC(=O)c1ccc(NC(=O)N(Cc2ccc(-c3ccc(CN4CCNCC4)cc3)cc2)Cc2cccnc2)cc1.O=C(O)C(F)(F)F | 94%
18 | NCc1cccc(-c2ccc(CNC3CCN(Cc4ccccc4)CC3)cc2)c1.O=C(O)C(F)(F)F | 95%
19 | CCc1ccc(CN2CCC(NC(=O)c3ccc(-c4ccccc4F)s3)CC2)cc1.O=C(O)C(F)(F)F | 80%
20 | CCCCCCCCNc1c2ccc(Cl)cc2nc2ccc(OC)cc12.Cl | 89%

Row | SMILES | Inhibition
21 | O=C(NCCCc1ccccc1)c1ccc(O)c(-c2cc(Cl)cc(Cl)c2)c1 | 99%
22 | N=c1ccn(CC(=NO)c2ccc(Cl)c(Cl)c2)cc1 | 87%
23 | Cl.O=C(/C=C/c1ccc(F)cc1)NC1CCC(CCN2CCc3ccc(-n4cccn4)cc3CC2)CC1 (stereo not drawn) | 89%
24 | O=S1(=O)C=C(c2ccccc2)CC1 | 97%
25 | O=c1cc(NCCCN(Cc2ccccc2)Cc2ccccc2)[nH]c2ccccc12 | 100%
26 | COc1ccc2nccc([C@@H](O)CN3CCC(NCCOc4cccc(C(F)(F)F)c4Cl)CC3)c2c1.O=C(O)C(=O)O | 100%
27 | COc1ccc(CN2CCC(CNCCc3c(Cl)cccc3Cl)CC2)cc1.O=C(O)C(F)(F)F | 98%
28 | Cc1cccc2nc(-c3ccc(-c4cccc(NC(=O)C(C)CN5CCN(C)CC5)c4)s3)[nH]c12 (stereo not drawn) | 97%
29 | Cc1ccc(C(=O)NC2C(=O)NC2c2ccccc2)c(C)c1 (stereo not drawn) | 90%
30 | O=C(/C=C/c1c(Cl)cccc1Cl)NC1CCC(CN2CCC(Cc3cc4ccccc4[nH]3)CC2)CC1 (stereo not drawn) | 91%
31 | CC1(C)CC(NCCCCCCCOc2ccc(OCc3ccccc3)cc2)CC(C)(C)N1.Cl | 100%
32 | O=C(O)C(F)(F)F.OC1CCCN(Cc2ccc(-c3ccc(-c4nc5ccccc5[nH]4)cc3)cc2)C1 (stereo not drawn) | 100%
33 | COc1cccc(CN2CCC3(CC2)CN(C(=O)Nc2ccc(Cl)c(Cl)c2)C3)c1 | 97%
34 | O=C(C1CCN(C(c2ccccc2)c2ccc(Cl)c(Cl)c2)CC1)N1CC=CC1 (stereo not drawn) | 89%
35 | COc1ccc2nccc([C@@H](O)CN3CCC(NC(=O)/C=C/c4ccc5ccccc5n4)CC3)c2c1 | 91%
36 | COc1ccc(-c2cccc(NC(=O)c3cccc(Cl)c3)c2)cc1CN1CCNCC1.O=C(O)C(F)(F)F | 100%
37 | N#Cc1cccc(C(=O)N2CCOC(CCN3CCC(c4ccccc4)CC3)(c3ccc(Cl)c(Cl)c3)C2)c1 (stereo not drawn) | 87%
38 | COc1cc(-n2cnc3cc(-c4ccc([N+](=O)[O-])cc4)sc3c2=O)ccc1OCCN1CCCC1.O=C(O)C(F)(F)F | 97%
39 | COc1ccc(C2CCN(CCCCNC(=O)c3ccc(NC(=O)c4ccc(Cl)cc4)cc3)CC2)c(C)c1.Cl | 98%

test system: Plasmodium falciparum; test: GSK_TCMDC: Inhibition of Plasmodium falciparum Dd2 in whole red blood cells, using parasite LDH activity as an index of growth. Test compounds present at 2uM; format: functional

Row | SMILES | Inhibition
40 | Cc1cc(NC(=O)Nc2ccc3nc(C)oc3c2)c2cc(Cl)ccc2n1 | 57%
41 | COc1cc2c(Nc3ccc(NC(=O)c4ccccc4)cc3)ncnc2cc1OCCCN1CCOCC1 | 93%
42 | O=C(NCCCCCN1CCC(c2c[nH]c3ccccc23)CC1)Nc1cccc(C(F)(F)F)c1 | 11%
43 | CCOc1ccc(NC(=O)c2cn3nc(-c4ccc(OCC)cc4)cc3nc2C2CCNCC2)cc1.Cl | 39%
44 | CC(=O)N(C)C1CCN(Cc2cccc(-c3ccc(-c4nc5cc(C(F)(F)F)ccc5[nH]4)cc3)c2)C1.O=C(O)C(F)(F)F (stereo not drawn) | 94%
45 | CN1CCC(N(Cc2ccc(-c3ccc(Cl)cc3)cc2)C(=O)Cn2c(CCc3cccc(F)c3F)cc(=O)c3ccccc32)CC1.O=C(O)C(O)C(O)C(=O)O | 88%
46 | O=C(Cc1c[nH]cn1)Nc1ccc(-c2cccc(-c3nc4cc(C(F)(F)F)ccc4[nH]3)c2)cc1 | 95%
47 | Cl.Oc1cccc(Nc2nc(NCC3CCCO3)c3ccccc3n2)c1 (stereo not drawn) | 87%
48 | CN1CCc2ccc(NC(=O)Nc3ccc(Cl)c(Cl)c3)cc2C1 | 22%
49 | CN1CCN(c2ccc(Nc3ncc(C#N)c(Nc4ccccc4C(N)=O)n3)cc2)CC1.Cl | 93%
50 | O=C(Nc1ccc(Cl)cc1)N[C@H]1CCN(Cc2ccc(OCCCN3CCCCC3)cc2)C1 | 0%
51 | O=C(Nc1ccc2c(c1)CCN2C1CCN(Cc2cccc(C(F)(F)F)c2)C1)c1ccco1 (stereo not drawn) | 92%
52 | O=C(O)C(F)(F)F.Oc1ccc(CCNc2nc(NCc3ccccc3-c3ccc(C(F)(F)F)cc3)nc(N3CCCNCC3)n2)cc1 | 2%
53 | COc1cc2nc(NCc3nc4ccccc4[nH]3)nc(N)c2cc1OC.Cl | 10%
54 | O=[N+]([O-])c1cccc(C(Nc2ccccn2)c2ccc3cccnc3c2O)c1 (stereo not drawn) | 29%
55 | Cc1nc2ccc([N+](=O)[O-])cc2c(=O)n1OCc1ccccc1 | 0%
56 | CCOC(=O)c1ccc(NC(=O)N(Cc2ccc(-c3ccc(CN4CCNCC4)cc3)cc2)Cc2cccnc2)cc1.O=C(O)C(F)(F)F | 34%
57 | NCc1cccc(-c2ccc(CNC3CCN(Cc4ccccc4)CC3)cc2)c1.O=C(O)C(F)(F)F | 3%
58 | CCc1ccc(CN2CCC(NC(=O)c3ccc(-c4ccccc4F)s3)CC2)cc1.O=C(O)C(F)(F)F | 12%
59 | CCCCCCCCNc1c2ccc(Cl)cc2nc2ccc(OC)cc12.Cl | 96%

Row | SMILES | Inhibition
60 | O=C(NCCCc1ccccc1)c1ccc(O)c(-c2cc(Cl)cc(Cl)c2)c1 | 98%
61 | N=c1ccn(CC(=NO)c2ccc(Cl)c(Cl)c2)cc1 | 81%
62 | Cl.O=C(/C=C/c1ccc(F)cc1)NC1CCC(CCN2CCc3ccc(-n4cccn4)cc3CC2)CC1 (stereo not drawn) | 16%
63 | O=S1(=O)C=C(c2ccccc2)CC1 | 44%
64 | O=c1cc(NCCCN(Cc2ccccc2)Cc2ccccc2)[nH]c2ccccc12 | 93%
65 | COc1ccc2nccc([C@@H](O)CN3CCC(NCCOc4cccc(C(F)(F)F)c4Cl)CC3)c2c1.O=C(O)C(=O)O | 98%
66 | COc1ccc(CN2CCC(CNCCc3c(Cl)cccc3Cl)CC2)cc1.O=C(O)C(F)(F)F | 69%
67 | Cc1cccc2nc(-c3ccc(-c4cccc(NC(=O)C(C)CN5CCN(C)CC5)c4)s3)[nH]c12 (stereo not drawn) | 75%
68 | Cc1ccc(C(=O)NC2C(=O)NC2c2ccccc2)c(C)c1 (stereo not drawn) | 0%
69 | O=C(/C=C/c1c(Cl)cccc1Cl)NC1CCC(CN2CCC(Cc3cc4ccccc4[nH]3)CC2)CC1 (stereo not drawn) | 17%
70 | CC1(C)CC(NCCCCCCCOc2ccc(OCc3ccccc3)cc2)CC(C)(C)N1.Cl | 73%
71 | O=C(O)C(F)(F)F.OC1CCCN(Cc2ccc(-c3ccc(-c4nc5ccccc5[nH]4)cc3)cc2)C1 (stereo not drawn) | 77%
72 | COc1cccc(CN2CCC3(CC2)CN(C(=O)Nc2ccc(Cl)c(Cl)c2)C3)c1 | 2%
73 | O=C(C1CCN(C(c2ccccc2)c2ccc(Cl)c(Cl)c2)CC1)N1CC=CC1 (stereo not drawn) | 84%
74 | COc1ccc2nccc([C@@H](O)CN3CCC(NC(=O)/C=C/c4ccc5ccccc5n4)CC3)c2c1 | 9%
75 | COc1ccc(-c2cccc(NC(=O)c3cccc(Cl)c3)c2)cc1CN1CCNCC1.O=C(O)C(F)(F)F | 52%
76 | N#Cc1cccc(C(=O)N2CCOC(CCN3CCC(c4ccccc4)CC3)(c3ccc(Cl)c(Cl)c3)C2)c1 (stereo not drawn) | 49%
77 | COc1cc(-n2cnc3cc(-c4ccc([N+](=O)[O-])cc4)sc3c2=O)ccc1OCCN1CCCC1.O=C(O)C(F)(F)F | 79%
78 | COc1ccc(C2CCN(CCCCNC(=O)c3ccc(NC(=O)c4ccc(Cl)cc4)cc3)CC2)c(C)c1.Cl | 35%
